KCNQ2 enhance = potentiators of rat KCNQ2 potassium channel; Potassium voltage-gated channel subfamily KQT member 2 (Rattus norvegicus), O88943; CHO-K1 KCNQ2, FluxOR thallium flux fluorescence; active compounds read high; B-score at 10 µM; 310,000 tested, 0.54% active; AID 2239, 2010;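 active = fluorescence ratio B-score at least 3 SD of library B-scores, with initial fluorescence B-score within 3 of them, cut at about 5.3 in these data; same plate scores as AID 2156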;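 note: B-score of peak minus minimum over baseline fluorescence ratio after K+ and Tl+ stimulus; positive B-score means potentiation of KCNQ2 with more thallium influx and brighter signal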
KCNQ2 inh = rat KCNQ2 potassium channel inhibitors, primary screen, cell-based, CHO-K1, FluxOR thallium flux, B-score; 20 min; active compounds read low; B-score at 10 µM; 310,000 tested, 1.1% active;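 active = fluorescence ratio B-score at most minus 3 library SDs, with starting brightness B-score within 2 library SDs, cut at about -5.5 in these data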
Kir21 confirm = mouse Kir2.1 channel blockers, retest, confirmation, cell-based, FluxOR thallium flux, duplicate; Tl flux remaining, % of negative control (active compounds read low), % at 10 µM; Kir2.1-expressing cells, FluxOR thallium flux fluorescence; active compounds read low; shares compounds with KCNQ2 enhance; 2,300 tested, 41% active; AID 2032, 2009;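 active = Primary-screen hit whose thallium flux fell at least 3 control SD below untreated wells in both duplicates, with normal baseline fluorescence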;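 note: 0% = blank wells without stimulus and 100% = stimulated no-compound controls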
HEK293 Tl flux = alters thallium flux in parental HEK293 cells, Kir2.1 counter-screen. shares compounds with KCNQ2 enhance. FluxOR thallium flux fluorescence; 0% = unstimulated blank wells. FluxOR signal as % of negative control (100 = no effect), % at 10 µM. 2,300 tested, 19% active;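 active = dye signal at least 3 control SD above or below untreated wells in both duplicates, raw fluorescence within 3, either direction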;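 note: percent is based on the flux ratio of peak minus minimum fluorescence over baseline F0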
CHO-K1 ctr = nonspecific thallium flux increase in parental CHO-K1, confirmation, counter-screen for KCNQ2 potentiator project, cell-based, FluxOR thallium flux, duplicate. shares compounds with KCNQ2 enhance. parental CHO-K1 cells, FluxOR thallium flux fluorescence; zero = vehicle mean+3SD, 100% = vehicle-minus-blank window. activity increase over 3SD of controls, % at 10 µM. 1,200 tested, 43% active. AID 2282, 2010;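 active = signal rise of at least 3 SD above the untreated control mean, in both duplicate wells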;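 note: counter screen of KCNQ2 potentiator hits so any rise reflects channel-independent effects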
KCNQ1 pot spec = human KCNQ1 channel potentiation off-target, confirmation, selectivity assay for KCNQ2 potentiator project, cell-based, CHO, FluxOR thallium flux; shares compounds with KCNQ2 enhance; CHO KCNQ1 stable, FluxOR thallium flux fluorescence; beyond 3SD, as % of vehicle-control signal; activation over 3SD threshold, % at 10 µM; 1,200 tested, 28% active;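 active = fluorescence ratio rise of at least 3 SD of vehicle wells above their mean, in both replicate wells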;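 note: 0% = vehicle mean plus 3 SD and 100% = vehicle minus unstimulated blank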
KCNQ2 pot conf = rat KCNQ2 channel potentiators, confirmation, cell-based, CHO, FluxOR thallium flux, duplicate; shares compounds with KCNQ2 enhance; CHO-KCNQ2 cells, FluxOR thallium flux fluorescence; potentiation, less the hit threshold, % at 10 µM; 1,200 tested, 68% active;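 active = fluorescence ratio rising 3 SD or more over the vehicle control mean in both replicates, plus primary screen hit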;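 note: peak minus minimum thallium fluorescence divided by baseline after K/Tl stimulus; 0% = vehicle mean plus 3 SD and 100% = vehicle minus unstimulated blank difference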
Kir2-1 sel = mouse Kir2.1 channel activation off-target, confirmation, selectivity assay for KCNQ2 potentiator project, cell-based, HEK293, FluxOR thallium flux | activity over 3SD threshold, % at 10 µM | 1,200 tested, 2% active | shares compounds with KCNQ2 enhance | AID 2345, 2010 | HEK293 Kir2.1, FluxOR thallium flux fluorescence;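 active = fluorescence ratio rise of at least 3 SD above the vehicle-control mean, seen in both replicates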;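 note: 0% = vehicle mean plus 3 SD and 100% = vehicle minus no-stimulus blank window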
KCNQ2 W236L pot = potentiators of retigabine-insensitive KCNQ2 W236L, mechanism study for KCNQ2 potentiator project, cell-based, rat KCNQ2 W236L, CHO, automated patch clamp | automated patch clamp current | 940 tested, 10% active | shares compounds with KCNQ2 enhance | current increase over 3SD of negative controls (%), active compounds read high, % at 25 µM;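 active = current increase at least 3 SD of the untreated controls above them in both duplicate recordings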
Target sequence (O88943 whole entry W236L, looked up): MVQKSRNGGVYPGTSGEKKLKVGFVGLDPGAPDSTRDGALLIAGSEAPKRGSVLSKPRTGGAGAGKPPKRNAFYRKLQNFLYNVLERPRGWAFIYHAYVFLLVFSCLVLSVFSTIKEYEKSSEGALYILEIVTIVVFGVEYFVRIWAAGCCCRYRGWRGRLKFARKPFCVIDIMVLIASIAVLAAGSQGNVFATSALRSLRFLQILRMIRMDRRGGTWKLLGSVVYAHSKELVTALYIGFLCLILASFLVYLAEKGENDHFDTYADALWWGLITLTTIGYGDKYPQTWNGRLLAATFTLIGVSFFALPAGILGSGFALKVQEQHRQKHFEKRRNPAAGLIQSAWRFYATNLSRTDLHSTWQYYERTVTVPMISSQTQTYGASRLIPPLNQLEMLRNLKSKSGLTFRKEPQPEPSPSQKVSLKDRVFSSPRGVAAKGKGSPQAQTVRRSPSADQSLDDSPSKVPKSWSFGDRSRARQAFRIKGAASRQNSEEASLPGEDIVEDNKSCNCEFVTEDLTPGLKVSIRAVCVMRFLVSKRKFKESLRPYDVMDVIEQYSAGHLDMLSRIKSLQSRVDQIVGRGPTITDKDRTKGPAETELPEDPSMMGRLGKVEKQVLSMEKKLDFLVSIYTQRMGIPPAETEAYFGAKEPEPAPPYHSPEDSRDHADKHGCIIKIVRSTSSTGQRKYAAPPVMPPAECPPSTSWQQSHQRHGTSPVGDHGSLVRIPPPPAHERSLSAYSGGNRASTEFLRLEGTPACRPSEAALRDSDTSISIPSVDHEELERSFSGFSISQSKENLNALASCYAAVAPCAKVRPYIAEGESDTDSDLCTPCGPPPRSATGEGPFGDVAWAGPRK
An asterisk follows results filed as active; i = inactive; . = not tested or not shown. An excerpt weighted towards active compounds, which were near 1.6% of everything screened.

SMILES | KCNQ2 enhance | KCNQ2 inh | Kir21 confirm | HEK293 Tl flux | others
CC/C(=N/NC(=O)c1ccc2c(c1)OCO2)c1ccccc1O | 7.9* | i | i | i | CHO-K1 ctr=-12;KCNQ1 pot spec=-20;KCNQ2 pot conf=16*;Kir2-1 sel=-31;KCNQ2 W236L pot=i
Cc1ccc2cc(C(c3nnnn3C3CCCC3)N3CCN(c4ccccc4)CC3)c(=O)[nH]c2c1 (configuration not stated) | . | i | . | .
COc1ccccc1C(C)Nc1nc(-c2cccnc2)nc2ccccc12 (configuration not stated) | . | i | . | .
O=C(NCc1ccccc1)NC1(C(=O)N2CCN3CCCC3C2)CCCCC1 (configuration not stated) | 1.6 | i | . | .
N#C/C(=N\Nc1cccc(C(F)(F)F)c1)C(=O)c1csc(-c2cccnc2)n1 | 6.4* | i | i | 70%* | CHO-K1 ctr=19*;KCNQ1 pot spec=-2;KCNQ2 pot conf=-4;Kir2-1 sel=-36
O=C(COC(=O)Cc1c[nH]c2ccccc12)NC1CCCCC1 | 0.06 | i | 42%* | i
COc1ccccc1NC(=O)C(C)OC(=O)Cc1n[nH]c(=O)c2ccccc12 (configuration not stated) | 0.51 | i | . | .
CCc1nccn1S(=O)(=O)c1cc(OC)ccc1OC | . | i | . | .
C/C(=N\NC(=O)c1cccc(S(=O)(=O)N2CCOCC2)c1)c1ccc(OCC(=O)N(C)C)cc1 | 2.6 | i | . | .
Cc1cc(C)c2ccc(N)nc2c1O | 12* | i | i | i | CHO-K1 ctr=-1;KCNQ1 pot spec=-24;KCNQ2 pot conf=12*;Kir2-1 sel=-36;KCNQ2 W236L pot=i
O=C(Cc1ccccc1)Nc1cccc(N2CCCC2)c1 | 6* | i | i | i | CHO-K1 ctr=-23;KCNQ1 pot spec=-7;KCNQ2 pot conf=21*;Kir2-1 sel=-27;KCNQ2 W236L pot=0.1%*
CC1CCN(C(=O)CSc2nc(N)c(NC(=O)c3ccccc3)c(=O)[nH]2)CC1 | . | i | . | .
O=C(CNC(=O)N1CC(=O)Nc2ccccc21)NCc1ccccc1Cl | 0.19 | i | . | .
CN(C)CCCOC(=O)c1sc2ccccc2c1Cl | . | i | 29%* | i
CCOCCCN(C(=O)Cn1nnc(-c2ccc(C)o2)n1)C(C(=O)NC1CCCC1)c1ccc(C)o1 (configuration not stated) | . | i | . | .
O=C(CN1CCC(Cc2ccccc2)CC1)NCCc1ccc(F)cc1 | 16* | i | . | . | CHO-K1 ctr=69*;KCNQ1 pot spec=-19;KCNQ2 pot conf=56*;Kir2-1 sel=-90;KCNQ2 W236L pot=i
O=c1nc(SCc2ccccc2Cl)nc(-c2ccc(Cl)cc2)[nH]1 | 11* | i | i | 148%* | CHO-K1 ctr=13*;KCNQ1 pot spec=-9;KCNQ2 pot conf=6.1*;Kir2-1 sel=-34;KCNQ2 W236L pot=i
COc1ccc(-c2cc(=O)oc3c(C)c(OC(C)C(=O)Nc4ccc(CN5CCOCC5)cc4)ccc23)cc1 (configuration not stated) | . | i | . | .
Cc1ccc(NC(=O)C(=O)NNC(=O)c2cccs2)cc1 | 10* | i | i | 341%* | CHO-K1 ctr=-8;KCNQ1 pot spec=-14;KCNQ2 pot conf=35*;Kir2-1 sel=-6;KCNQ2 W236L pot=i
CCc1ccc(/C=C2/C(=O)N(c3ccccc3)C(=S)N2CC(=O)OC)s1 | . | i | . | .
O=c1c2ccccc2[nH]c(=S)n1CCN1CCCCC1 | 0.03 | i | . | .
CCOC(=O)/C(=N\Nc1ccc(Br)cc1)N1CC(C)OC(C)C1 (configuration not stated) | . | i | . | .
CCCCC(=O)Nc1ccccc1N1CCOCC1 | 1.6 | i | . | .
CCOc1ccc(-c2nnc(NC(=O)C3CCCC3)o2)cc1 | . | i | . | .
CCOc1ccc(-n2c(=S)sc3c(=O)n(-c4ccc(F)cc4)c(SCC(=O)O)nc32)cc1 | 0.02 | i | . | .
SMILES | KCNQ2 enhance | KCNQ2 inh | Kir21 confirm | HEK293 Tl flux | others
CSc1ccc(CCNC(=O)CN2C(=O)c3cccnc3Oc3ccc(C)cc32)cc1 | 0.79 | i | . | .
O=c1c2c(n3nnnc3n1Cc1ccccc1)-c1ccccc1CC21CCCC1 | . | i | . | .
Cc1ccc(C(C)NC(=S)NC2CCCCC2)cc1C (configuration not stated) | 25* | i | i | i | CHO-K1 ctr=-30;KCNQ1 pot spec=8.7*;KCNQ2 pot conf=103*;Kir2-1 sel=-51;KCNQ2 W236L pot=i
O=C(NC1CCN(Cc2ccccc2)CC1)c1ccccc1Cl | 0.43 | i | . | .
CCOc1ccc(OCc2ccc(C(=O)N3CCCCC3)o2)cc1 | 0.18 | i | . | .
Cc1ccc(-c2cc(C(=O)N3CCN(C(=O)c4ccco4)CC3)[nH]n2)c(C)c1 | 0.35 | i | . | .
CCCn1c(=O)c2c(C(=O)OCC)cc(-c3ccco3)nc2n(CCC)c1=O | . | i | . | .
O=C(COc1ccccc1)Nn1c(-c2ccccc2)nc2ccccc2c1=O | 1.4 | i | . | .
C=C(C)C(=O)OCC(O)COc1ccc(C(C)(C)c2ccc(OCC(O)COC(=O)C(=C)C)cc2)cc1 (configuration not stated) | . | i | . | .
COC(=O)Cc1ccc(NC(=S)NCCSc2ccc(Cl)cc2)cc1 | . | i | . | .
Cc1ccc(NC(=O)C23CCC(C)(C(=O)[C@H]2Br)C3(C)C)cc1 (some centres not stated) | 1.6 | i | . | .
Cc1ccc(NC(=S)NCc2cccs2)cc1 | 8.9* | i | i | i | CHO-K1 ctr=-3;KCNQ1 pot spec=-12;KCNQ2 pot conf=14*;Kir2-1 sel=-29;KCNQ2 W236L pot=i
O=C1CN(C(=O)CCCc2c[nH]c3ccccc23)c2ccccc2N1 | . | i | 50%* | i
CC(C)Cn1c(N)c(C(=O)CSc2cc(Cl)ccc2Cl)c(=O)n(C)c1=O | 1.5 | i | . | .
CCn1c(SC(C)C(=O)N2CCOCC2)nc2sc(C)c(C)c2c1=O (configuration not stated) | 1.1 | i | . | .
O=C(C(Cc1ccccc1)n1cccc1)N1CCN(Cc2ccccc2)CC1 (configuration not stated) | . | i | . | .
CCn1cc(C(=O)NCc2ccco2)c(=O)c2ccc(C)nc21 | 2 | i | . | .
CN1CCN(Cc2cccc(Oc3ccccc3)c2)CC1 | 0.44 | i | . | .
CCn1cc(CCC(=O)NC(C)c2ccccc2)c2ccccc21 (configuration not stated) | 0.65 | i | i | i
Clc1ccc(CSc2ccc(-c3ccccn3)nn2)cc1 | . | i | . | .
COc1ccccc1Nc1nc(N)nc(CN2CCCCC2)n1 | . | i | . | .
C(=C\c1ccccc1)/CSc1nnc(-c2ccccn2)n1Cc1ccco1 | -5.8 | -5.8* | 60%* | i
COc1ccc(C(=O)CCN2CCN(c3ccc(OC)cc3)CC2)cc1 | . | i | . | .

Screens (PubChem)
